Our source for the composite z-score and z-score values is PubChem BioAssay.

Calls of active or inactive are those of the source.

A short description of assay [1]: small molecules captured by biotinylated probe aFSTL3 – biochemical, small-molecule microarray, fluorescence 635/667, stem cell growth factor project, primary screen (AID 1064).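 Further: measures binding of the biotinylated anti-FSTL3 antibody to printed compounds.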 Conditions: higher = more signal.
Assay [2] is described as follows: binders from COS7 lysate, DM2A8 probe, primary screen, torsin A project, cell lysate, small-molecule microarray, fluorescence 635/667 (AID 1065). Conditions: higher = more signal, COS7 lysate expressing mutant human TOR1A.
The nature of assay [3]: small molecules captured by biotinylated probe aFGF2 – biochemical, small-molecule microarray, fluorescence 635/667, stem cell growth factor project, primary screen (AID 1067).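 Further: measures binding of biotinylated aFGF2 protein to printed compounds on slides; z-score merges feature fluorescence and signal-to-noise across triplicate slides.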 Conditions: higher = more signal.
Assay [4] can be described thus: small molecules captured by biotinylated probe aFGF10 – biochemical, small-molecule microarray, fluorescence 635/667, stem cell growth factor project, primary screen (AID 1071).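 Further: score merges 667 nm spot intensity and signal to noise from triplicate slides.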 Conditions: higher = more signal.
Assay [5] has as its target Neurogenic locus notch homolog protein 2 (Homo sapiens) (UniProt Q04721). Nature of the assay: small molecules binding Notch2 protein – biochemical, small-molecule microarray, 635 nm fluorescence, stem cell growth factors, primary screen (AID 1073). Conditions: higher = more signal.
Assay [6] deals with Pro-neuregulin-1, membrane-bound isoform (Homo sapiens) (UniProt Q02297). Nature of the assay: small molecules binding neuregulin-1 protein – biochemical, small-molecule microarray, fluorescence 635/667, psychiatric disease protein project, primary screen (AID 1075).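 Further: score combines 667 nm spot fluorescence with signal to noise.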 Conditions: NRG1 binding, 635 nm fluorescence, higher = more signal.
Pro-neuregulin-1, membrane-bound isoform (Homo sapiens), sequence (Q02297 whole entry, looked up, the tested form may be a part, canonical isoform): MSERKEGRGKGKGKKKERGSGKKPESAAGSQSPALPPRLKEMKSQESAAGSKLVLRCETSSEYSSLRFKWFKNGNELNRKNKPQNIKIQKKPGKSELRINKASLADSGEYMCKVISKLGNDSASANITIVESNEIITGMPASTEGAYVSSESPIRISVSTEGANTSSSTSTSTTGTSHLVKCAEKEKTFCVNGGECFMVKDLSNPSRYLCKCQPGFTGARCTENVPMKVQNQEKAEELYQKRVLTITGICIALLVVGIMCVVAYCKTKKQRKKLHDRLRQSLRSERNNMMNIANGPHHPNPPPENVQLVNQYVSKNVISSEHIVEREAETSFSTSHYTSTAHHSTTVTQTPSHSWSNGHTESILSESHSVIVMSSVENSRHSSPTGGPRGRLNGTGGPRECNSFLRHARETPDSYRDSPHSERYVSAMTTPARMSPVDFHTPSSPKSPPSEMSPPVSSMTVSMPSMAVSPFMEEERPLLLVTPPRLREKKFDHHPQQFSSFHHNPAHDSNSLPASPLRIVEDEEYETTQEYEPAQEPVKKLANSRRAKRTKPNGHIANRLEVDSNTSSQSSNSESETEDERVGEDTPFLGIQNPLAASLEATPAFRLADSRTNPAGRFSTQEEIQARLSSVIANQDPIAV
Assay [7] relates to Neuregulin-1 EGF-like domain. The assay can be described thus: small molecules binding NRG1 EGF domain – biochemical, small-molecule microarray, 635 nm fluorescence, primary screen (AID 1081).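 Further: binding of the protein to compounds printed on small-molecule microarray slides.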 Conditions: higher = more signal.
Assay [8] in a line: FRG1 expression reporter modulators in myotubes – cell-based, C2C12 myotubes, firefly/Renilla luciferase, luminescence, FRG1 inhibition for FSHD, primary screen (AID 1084). Conditions: FRG1 promoter luciferase, higher = more signal, called active from +8 up or from −8 down.
Assay [9] in a line: small molecules captured by biotinylated probe aFST – biochemical, small-molecule microarray, fluorescence 635/667, stem cell growth factor project, primary screen (AID 1086).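 Further: score merges 667 nm fluorescence with signal-to-noise of each printed compound spot.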 Conditions: higher = more signal.
A short description of assay [10]: binders of probe aHhip on microarray, primary screen, stem cell growth factor project, biochemical, small-molecule microarray, fluorescence 635/667 (AID 1087).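 Further: score merges spot fluorescence at 667nm with spot signal to noise ratio.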 Conditions: higher = more signal.
Assay [11] concerns PRMT1 (protein arginine N-methyltransferase 1). The assay can be described thus: small molecules binding arginine methyltransferase PRMT1 – biochemical, small-molecule microarray, 635 nm fluorescence, primary screen (AID 1088).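 Further: binding of Prmt1 protein to compounds spotted on small-molecule microarray slides.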 Conditions: higher = more signal.
Assay [12] is described as follows: growth effects on S. cerevisiae YJM789 – YJM789 clinical isolate, OD600, 24 h, basal, primary screen (AID 1089).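 Further: growth of clinical yeast isolate S. cerevisiae YJM 789 seeded 1000 cells per well; test concentration not given here.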 Conditions: higher = more signal, called active from +8 up or from −8 down.
A short description of assay [13]: S. pombe growth modifiers, basal conditions – strain 972, OD600, 24 h, no modulator, primary screen (AID 1090).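 Further: basal condition with compound alone and no growth modifier present; test concentration not given here.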 Conditions: S. pombe 972 growth, higher = more signal, called active from +8 up or from −8 down.
The nature of assay [14]: budding yeast growth modifiers under rapamycin – strain BY4716, OD600, 96 h, primary screen (AID 1091). Further: test concentration not given here. Conditions: S. cerevisiae BY4716 + rapamycin, higher = more signal, called active from +8 up or from −8 down.
For assay [15], the target named is Torsin-1A-interacting protein 2 (Homo sapiens) (UniProt Q8NFQ8). The assay can be described thus: small molecules binding lysate-expressed LULL1 – cell lysate, human LULL1 lysate, 635/667 nm fluorescence, primary screen (AID 1092).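 Further: score merges per-feature 667 nm fluorescence with signal-to-noise.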 Conditions: small-molecule microarray, hLULL1 lysate binding, 635 nm fluorescence; higher = more signal.
Torsin-1A-interacting protein 2 (Homo sapiens), sequence (Q8NFQ8 whole entry, looked up): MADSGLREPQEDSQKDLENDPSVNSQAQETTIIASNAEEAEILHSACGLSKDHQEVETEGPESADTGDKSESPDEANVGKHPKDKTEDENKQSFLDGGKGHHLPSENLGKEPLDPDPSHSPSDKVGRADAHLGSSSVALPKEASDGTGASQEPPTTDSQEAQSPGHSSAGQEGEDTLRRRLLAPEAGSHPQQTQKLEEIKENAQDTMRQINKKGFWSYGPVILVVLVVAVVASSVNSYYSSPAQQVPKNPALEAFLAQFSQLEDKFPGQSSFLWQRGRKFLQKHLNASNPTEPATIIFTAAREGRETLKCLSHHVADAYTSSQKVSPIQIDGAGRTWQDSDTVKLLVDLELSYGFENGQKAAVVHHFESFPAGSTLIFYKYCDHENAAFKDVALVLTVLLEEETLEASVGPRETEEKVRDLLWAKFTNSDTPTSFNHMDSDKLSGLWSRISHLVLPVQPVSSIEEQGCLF
Assay [16] in a line: optical density change of DRC41 E. coli – strain DRC41, OD650, 24 h, E. coli filamentation project, primary screen (AID 1093).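 Further: MC1000 strain lacking acrAB efflux and sulA so SOS filamentation is blocked; test concentration not given here.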 Conditions: E. coli DRC41 growth, higher = more signal, called active from +8 up or from −8 down.
The nature of assay [17]: probe aLefty2 binding to arrayed compounds – biochemical, biotinylated probe, 635/667 nm fluorescence, primary screen (AID 1094).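 Further: score merges spot fluorescence near 667 nm with spot signal-to-noise ratio.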 Conditions: small-molecule microarray, higher = more signal.
The test system of assay [18] is Noggin (protein binding on small-molecule microarray). Nature of the assay: small molecules binding Noggin protein – biochemical, 635/667 nm fluorescence, primary screen (AID 1095).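 Further: score merges 667 nm feature fluorescence with signal to noise over triplicate slides.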 Conditions: 635 nm fluorescence, higher = more signal.
The target of assay [19] is Neurogenic locus notch homolog protein 3 (Homo sapiens) (UniProt Q9UM47). Nature of the assay: small molecules binding NOTCH3 protein – biochemical, 635/667 nm fluorescence, primary screen (AID 1096). Conditions: small-molecule microarray, 635 nm fluorescence, higher = more signal.
Neurogenic locus notch homolog protein 3 (Homo sapiens), sequence (Q9UM47 whole entry, looked up): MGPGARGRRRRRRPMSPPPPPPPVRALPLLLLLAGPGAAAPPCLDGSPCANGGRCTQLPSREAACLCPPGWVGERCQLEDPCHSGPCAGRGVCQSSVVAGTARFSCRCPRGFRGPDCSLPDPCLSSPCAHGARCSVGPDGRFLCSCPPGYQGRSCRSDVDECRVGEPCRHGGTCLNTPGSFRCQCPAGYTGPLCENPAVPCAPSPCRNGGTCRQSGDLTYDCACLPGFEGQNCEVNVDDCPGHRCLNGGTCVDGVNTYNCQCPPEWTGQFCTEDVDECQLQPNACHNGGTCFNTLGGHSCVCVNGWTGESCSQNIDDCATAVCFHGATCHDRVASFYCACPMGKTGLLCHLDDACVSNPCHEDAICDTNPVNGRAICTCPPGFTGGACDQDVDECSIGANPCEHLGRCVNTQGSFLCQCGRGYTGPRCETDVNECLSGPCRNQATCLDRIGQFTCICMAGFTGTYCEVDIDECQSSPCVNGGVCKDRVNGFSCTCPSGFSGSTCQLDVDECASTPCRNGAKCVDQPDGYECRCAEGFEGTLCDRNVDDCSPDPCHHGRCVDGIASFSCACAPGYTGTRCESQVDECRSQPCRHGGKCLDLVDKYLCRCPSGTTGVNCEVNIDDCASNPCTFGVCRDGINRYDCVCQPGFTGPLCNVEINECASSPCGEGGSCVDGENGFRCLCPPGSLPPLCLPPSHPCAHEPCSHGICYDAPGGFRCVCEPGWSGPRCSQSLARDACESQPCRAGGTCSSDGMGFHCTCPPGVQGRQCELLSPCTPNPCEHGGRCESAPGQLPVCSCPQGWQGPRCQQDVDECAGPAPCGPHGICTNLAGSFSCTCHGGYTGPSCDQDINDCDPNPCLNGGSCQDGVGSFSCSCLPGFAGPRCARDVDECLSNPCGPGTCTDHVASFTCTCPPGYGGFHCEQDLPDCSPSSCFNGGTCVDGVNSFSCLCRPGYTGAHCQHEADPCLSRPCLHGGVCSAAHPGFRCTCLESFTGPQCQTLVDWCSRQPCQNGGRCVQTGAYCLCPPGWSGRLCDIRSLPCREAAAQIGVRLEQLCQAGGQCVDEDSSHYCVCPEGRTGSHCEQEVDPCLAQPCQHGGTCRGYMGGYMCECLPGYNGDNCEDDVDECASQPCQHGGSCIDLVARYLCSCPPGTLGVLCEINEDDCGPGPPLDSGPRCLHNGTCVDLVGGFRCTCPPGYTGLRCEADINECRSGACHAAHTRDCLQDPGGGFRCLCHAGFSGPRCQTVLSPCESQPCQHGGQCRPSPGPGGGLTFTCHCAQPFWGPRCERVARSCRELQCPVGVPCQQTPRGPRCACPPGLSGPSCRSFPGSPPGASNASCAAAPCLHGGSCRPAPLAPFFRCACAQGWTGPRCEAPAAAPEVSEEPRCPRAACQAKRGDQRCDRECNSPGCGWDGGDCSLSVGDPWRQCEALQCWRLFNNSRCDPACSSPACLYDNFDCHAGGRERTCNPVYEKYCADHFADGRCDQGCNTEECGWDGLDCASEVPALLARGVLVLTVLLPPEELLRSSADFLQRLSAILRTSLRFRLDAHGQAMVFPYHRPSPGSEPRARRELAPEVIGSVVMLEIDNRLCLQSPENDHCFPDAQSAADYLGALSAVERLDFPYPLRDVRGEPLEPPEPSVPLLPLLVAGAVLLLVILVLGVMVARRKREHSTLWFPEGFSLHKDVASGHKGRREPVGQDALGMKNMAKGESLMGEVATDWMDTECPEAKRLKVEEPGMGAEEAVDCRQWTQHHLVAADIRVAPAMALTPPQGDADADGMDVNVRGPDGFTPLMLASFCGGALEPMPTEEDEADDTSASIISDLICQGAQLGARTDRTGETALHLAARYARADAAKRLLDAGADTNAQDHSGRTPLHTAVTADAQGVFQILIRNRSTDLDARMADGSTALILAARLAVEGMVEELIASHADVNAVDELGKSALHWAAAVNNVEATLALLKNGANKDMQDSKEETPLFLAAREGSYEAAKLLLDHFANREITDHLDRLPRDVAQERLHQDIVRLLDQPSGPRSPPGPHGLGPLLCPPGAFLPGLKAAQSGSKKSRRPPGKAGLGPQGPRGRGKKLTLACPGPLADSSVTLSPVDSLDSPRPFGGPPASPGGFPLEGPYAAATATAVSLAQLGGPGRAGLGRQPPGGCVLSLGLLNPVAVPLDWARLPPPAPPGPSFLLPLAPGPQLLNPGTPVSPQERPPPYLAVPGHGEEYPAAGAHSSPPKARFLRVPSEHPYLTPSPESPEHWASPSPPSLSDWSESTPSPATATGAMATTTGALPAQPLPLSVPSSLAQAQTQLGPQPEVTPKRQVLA
The nature of assay [20]: probe aEGFR binding to arrayed compounds – biochemical, biotinylated probe, 635/667 nm fluorescence, primary screen (AID 1097).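 Further: probe is a biotinylated anti-EGFR antibody binding compounds printed on slides; score combines fluorescence near 667 nm and signal to noise of each spot.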 Conditions: small-molecule microarray, higher = more signal.

With `COC(=O)[C@@]1(Cc2ccc(OC)cc2)[C@H]2c3cc(C(=O)N(C)C)n(Cc4ccccc4)c3C[C@H]2CN1C(=O)c1ccccc1`, the composite z-score was 0.342 in [1]; 0.0293 in assay [2]; -0.0066 in [3]; 0.0679 in assay [4]; 0.571 in assay [5]; 1.11 in assay [6]. The composite z-score in assay [7] was 0.828; in assay [9], 1.06; in [10] it was -0.0597; in assay [11] it was -0.0018; in assay [15], 1.84; in assay [17] it was 0.0241. Moreover, the results for the composite z-score in assay [18], in assay [19] and in assay [20] were 0.337, 0.0263 and -0.254, respectively. In addition, the z-score in [8] was -1.53 (inactive); in assay [12], 0.0364 (inactive); in assay [13], -0.55 (inactive); in [14] it was -1.42 (inactive); in assay [16], -0.869 (inactive).

As to `COc1c(C)cc(-c2cc3c(c(Cc4ccccc4)n2)[Si](C(C)C)(C(C)C)OC3)cc1C`, the composite z-score in [1] was -0.148; in assay [2], 0.0413; in [3], -0.0448; in assay [4], -0.108; in assay [5] it was 0.64; in assay [6] it was -0.0762. The composite z-score was -0.588 in assay [7]; 0.335 in assay [9]; -0.0994 in assay [10]; -0.13 in assay [11]; 0.323 in assay [15]; -0.157 in assay [17]. Also, the composite z-score in assay [18] was 0.529; in [19], 0.598; in assay [20], -0.0509. For the same molecule, the z-score in [8] was 0.184 (inactive); in [12], 0.784 (inactive); in assay [13] it was 0.567 (inactive); in assay [14], 1.04 (inactive); in assay [16], -0.733 (inactive).

Consider `C=CC[C@]12N=C(c3ccc(OCCCO)cc3)O[C@H]1c1ccccc1N(C)C2=O`, for which the composite z-score in assay [1] stood at 1.21; in [2] it was 0.541; in assay [3], 0.0563; in assay [4], 0.21; in [5], 0.0523; in assay [6] it was 1.3. Also, the composite z-score in assay [7] was determined as 1.22; in assay [9], 0.896; in assay [10] it was 0.214; in assay [11], 1.57; in [15] it was 2.78; in assay [17], 0.28. Also, the values for the composite z-score in [18], in assay [19] and in assay [20] were 0.798, 0.725 and 0.0488, respectively. Besides, the z-score in [8] is -1.14 (inactive); in assay [12] it was -0.167 (inactive); in assay [13] it was -4.1 (inactive); in assay [14] it was 0.532 (inactive); in assay [16], -0.479 (inactive).

In the case of `O=c1cccc(-c2ccc(C(F)(F)F)cc2)o1`, the composite z-score was -0.0035 in assay [1]; -0.814 in assay [2]; -0.045 in assay [3]; -0.173 in assay [4]; -0.33 in [5]; -0.289 in assay [6]. The composite z-score in assay [7] is -0.44; in assay [9], -0.126; in [10], -0.0994; in [11] it was -1.99; in assay [15] it was -0.0985; in [17] it was -0.16. Moreover, the figures for the composite z-score in [18], in assay [19] and in assay [20] were -0.161, -0.894 and -0.22, respectively. Besides, the z-score in assay [8] is 3.27 (inactive); in assay [12], -2.99 (inactive); in assay [13], -8.39 (active); in assay [14] it was 0.427 (inactive); in assay [16], -0.491 (inactive).

Take `NC(=O)N1C(=O)C2C(C1=O)C1C=C(CCCO)C2C(c2cccs2)N1Cc1cc2c(cc1Br)OCO2` (stereo not given): the composite z-score is -0.137 in assay [1]; 0.314 in assay [2]; -0.0036 in [3]; 0.0276 in assay [4]; 0.0449 in assay [5]; 0.453 in assay [6]. The composite z-score in assay [7] was 1.16; in assay [9], 0.117; in assay [10] it was -0.0645; in assay [11] it was 0.0811; in assay [15], 1.84; in assay [17], -0.0362. Moreover, the composite z-score in assay [18] was 0.0233; in assay [19], 0.508; in [20] it was -0.0978. Also, the z-score in assay [8] is -1.85 (inactive); in assay [12] it was -1.75 (inactive); in assay [13], -0.498 (inactive); in [14] it was -1.79 (inactive); in [16], 0.263 (inactive).

Take `COCCCNC(=O)[C@]1(CCC(=O)OC(C)(C)C)N=C(c2ccc(OCCCO)cc2)O[C@@H]1c1ccccc1`: the composite z-score in assay [1] came out at 1.19; in assay [2], 0.389; in [3], 0.0629; in assay [4] it was 0.578; in [5], 0.819; in [6], 1.96. Moreover, the composite z-score in assay [7] is 1.28; in [9], 0.888; in [10], 0.591; in assay [11] it was 1.22; in [15], 3.65; in [17], 0.629. The composite z-score in assay [18] was -0.275; in assay [19], 0.226; in assay [20], 0.475. Besides, the z-score in [8] is 0.977 (inactive); in assay [12] it was 0.12 (inactive); in assay [13] it was 1.06 (inactive); in assay [14], -0.302 (inactive); in assay [16] it was 0.447 (inactive).
